How the values were obtained:
Assay in all cases: DAPPL (digital affinity profiling via proximity ligation, sequencing); 10 mM Tris-HCl pH 7.5, 50 mM NaCl, 1 mM DTT, 4% glycerol, room temperature, 30 min; GST-TFs on glutathione beads, 16-mer random dsDNA library, 0.1% formaldehyde crosslink after washing; high values mean tight binding
Conditions in all cases: protein: recombinant; tags: N-terminal GST; dsDNA, one strand shown
ERF = molecular target: T1, ERF (Homo sapiens, UniProt P50548 1-548)
T1 sequence: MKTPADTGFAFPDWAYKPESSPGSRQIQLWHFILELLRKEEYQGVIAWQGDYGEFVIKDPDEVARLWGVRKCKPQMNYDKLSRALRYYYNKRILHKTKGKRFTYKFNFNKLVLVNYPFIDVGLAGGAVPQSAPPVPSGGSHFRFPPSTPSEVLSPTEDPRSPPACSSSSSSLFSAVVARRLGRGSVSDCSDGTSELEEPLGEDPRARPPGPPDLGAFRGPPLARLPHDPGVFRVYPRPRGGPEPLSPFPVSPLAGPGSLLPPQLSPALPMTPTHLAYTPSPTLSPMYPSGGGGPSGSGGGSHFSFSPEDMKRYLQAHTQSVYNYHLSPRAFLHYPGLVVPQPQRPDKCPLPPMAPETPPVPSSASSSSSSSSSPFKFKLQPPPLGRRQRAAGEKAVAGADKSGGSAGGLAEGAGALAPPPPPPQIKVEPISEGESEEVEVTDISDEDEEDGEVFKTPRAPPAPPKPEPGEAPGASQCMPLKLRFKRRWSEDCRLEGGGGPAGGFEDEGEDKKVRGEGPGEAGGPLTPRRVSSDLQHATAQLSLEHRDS
Method in brief: (§1)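 Human transcription factors carrying a GST fusion were produced in yeast, bound to glutathione beads, tagged with DNA barcodes and pooled together with a tag-only sample. Each pool was held with 200 nmole of a random double-stranded 16-mer DNA library in Tris/NaCl/DTT/glycerol buffer for 30 min at room temperature, then washed, crosslinked in 0.1% formaldehyde, proximity-ligated with BsaI/T4 ligase (1 h, 37 °C), PCR-amplified and sequenced on an Illumina NextSeq500. Binding signal is the read frequency of each hexamer for a given factor divided by its frequency in the tag-only sample.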

ETV3L = molecular target: T2, ETV3L (Homo sapiens, UniProt Q6ZN32 1-361)
T2 sequence: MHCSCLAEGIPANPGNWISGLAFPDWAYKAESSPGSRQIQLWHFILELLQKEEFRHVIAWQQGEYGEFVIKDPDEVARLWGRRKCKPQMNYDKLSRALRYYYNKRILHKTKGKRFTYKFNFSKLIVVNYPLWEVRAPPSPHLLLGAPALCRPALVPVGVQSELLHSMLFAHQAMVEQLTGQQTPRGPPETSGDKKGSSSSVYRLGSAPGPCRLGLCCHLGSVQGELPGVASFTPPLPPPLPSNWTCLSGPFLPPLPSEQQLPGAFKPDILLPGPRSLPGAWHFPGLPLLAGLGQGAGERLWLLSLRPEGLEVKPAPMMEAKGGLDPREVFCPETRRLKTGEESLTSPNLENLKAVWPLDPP
Method in brief: as §1

ETS2 = molecular target: T3, ETS2 (Homo sapiens, UniProt P15036 1-469)
T3 sequence: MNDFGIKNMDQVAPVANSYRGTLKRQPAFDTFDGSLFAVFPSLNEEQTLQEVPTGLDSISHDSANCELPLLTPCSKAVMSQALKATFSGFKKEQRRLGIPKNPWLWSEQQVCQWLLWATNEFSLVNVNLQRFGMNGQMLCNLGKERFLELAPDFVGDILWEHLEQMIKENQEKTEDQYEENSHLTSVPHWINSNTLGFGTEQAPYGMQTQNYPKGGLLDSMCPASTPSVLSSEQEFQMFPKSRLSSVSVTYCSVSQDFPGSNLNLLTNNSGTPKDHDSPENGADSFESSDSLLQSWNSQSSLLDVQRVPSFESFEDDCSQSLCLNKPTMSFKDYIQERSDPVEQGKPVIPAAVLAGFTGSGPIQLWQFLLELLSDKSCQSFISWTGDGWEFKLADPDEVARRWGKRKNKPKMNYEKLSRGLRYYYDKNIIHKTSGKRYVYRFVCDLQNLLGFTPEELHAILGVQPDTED
Method in brief: as §1

SPDEF = molecular target: T4, SPDEF (Homo sapiens, UniProt O95238 1-335)
T4 sequence: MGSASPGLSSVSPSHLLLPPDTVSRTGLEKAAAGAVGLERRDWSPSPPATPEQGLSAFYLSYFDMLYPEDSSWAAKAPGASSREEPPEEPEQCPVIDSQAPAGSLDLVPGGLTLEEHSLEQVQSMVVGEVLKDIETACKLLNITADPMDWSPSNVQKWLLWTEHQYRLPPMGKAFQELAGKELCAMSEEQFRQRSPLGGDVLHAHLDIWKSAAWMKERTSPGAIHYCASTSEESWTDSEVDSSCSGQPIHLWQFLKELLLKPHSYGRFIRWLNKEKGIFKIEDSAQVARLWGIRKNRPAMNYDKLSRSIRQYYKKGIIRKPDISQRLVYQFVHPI
Method in brief: as §1

ETV7 = molecular target: T5, ETV7 (Homo sapiens, UniProt Q9Y603 1-341)
T5 sequence: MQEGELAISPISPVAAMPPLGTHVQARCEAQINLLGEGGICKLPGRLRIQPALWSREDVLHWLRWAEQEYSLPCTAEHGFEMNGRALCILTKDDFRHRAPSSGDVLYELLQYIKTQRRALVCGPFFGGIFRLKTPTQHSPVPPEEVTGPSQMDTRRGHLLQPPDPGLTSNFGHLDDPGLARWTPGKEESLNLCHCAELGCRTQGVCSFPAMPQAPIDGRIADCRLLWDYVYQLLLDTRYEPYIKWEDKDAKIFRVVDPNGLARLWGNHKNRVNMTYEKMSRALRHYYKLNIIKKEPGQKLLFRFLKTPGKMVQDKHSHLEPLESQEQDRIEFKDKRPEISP
Method in brief: as §1

ELF5 = molecular target: T6, ELF5 (Homo sapiens, UniProt Q9UKW6-2 1-255)
T6 sequence: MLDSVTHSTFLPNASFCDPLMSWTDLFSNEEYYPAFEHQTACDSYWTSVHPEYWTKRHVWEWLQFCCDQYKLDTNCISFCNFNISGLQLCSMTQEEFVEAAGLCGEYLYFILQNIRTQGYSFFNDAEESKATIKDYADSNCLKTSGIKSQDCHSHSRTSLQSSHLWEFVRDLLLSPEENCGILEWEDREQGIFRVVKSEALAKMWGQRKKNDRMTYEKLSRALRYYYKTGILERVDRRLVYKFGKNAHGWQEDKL
Method in brief: as §1

ETV3 = molecular target: T7, ETV3 (Homo sapiens, UniProt P41162-2 1-143)
T7 sequence: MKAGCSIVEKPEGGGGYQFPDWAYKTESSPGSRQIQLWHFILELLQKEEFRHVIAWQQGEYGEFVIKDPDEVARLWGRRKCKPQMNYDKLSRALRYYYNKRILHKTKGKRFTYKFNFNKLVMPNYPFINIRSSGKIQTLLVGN
Method in brief: as §1

ETV6 = ETV6 (Homo sapiens, UniProt P41212 1-452)
Chain of ETV6 (P41212 whole entry): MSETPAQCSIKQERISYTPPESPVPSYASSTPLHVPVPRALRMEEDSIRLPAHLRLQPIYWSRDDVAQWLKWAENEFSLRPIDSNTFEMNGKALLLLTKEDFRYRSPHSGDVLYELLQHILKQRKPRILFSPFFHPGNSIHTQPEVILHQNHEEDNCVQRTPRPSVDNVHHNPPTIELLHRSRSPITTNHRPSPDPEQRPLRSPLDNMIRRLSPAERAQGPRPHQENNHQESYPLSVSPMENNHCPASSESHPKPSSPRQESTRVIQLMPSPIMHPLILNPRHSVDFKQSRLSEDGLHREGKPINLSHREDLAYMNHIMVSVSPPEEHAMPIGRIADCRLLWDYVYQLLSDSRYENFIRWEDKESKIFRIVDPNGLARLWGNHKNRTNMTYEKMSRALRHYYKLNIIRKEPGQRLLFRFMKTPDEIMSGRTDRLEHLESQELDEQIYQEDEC
Method in brief: as §1

Sequence	binding signal (ERF)	binding signal (ETV3L)	binding signal (ETS2)	binding signal (SPDEF)	binding signal (ETV7)	binding signal (ELF5)	binding signal (ETV3)	binding signal (ETV6)
ACATTC	1.42 fold enrichment (6-mer frequency, TF over GST control)	1.3 fold enrichment (6-mer frequency, TF over GST control)	1.3 fold enrichment (6-mer frequency, TF over GST control)	1.27 fold enrichment (6-mer frequency, TF over GST control)	1.31 fold enrichment (6-mer frequency, TF over GST control)	1.36 fold enrichment (6-mer frequency, TF over GST control)	1.31 fold enrichment (6-mer frequency, TF over GST control)	1.4 fold enrichment (6-mer frequency, TF over GST control)
CTAAAT	1.35 fold enrichment (6-mer frequency, TF over GST control)	1.43 fold enrichment (6-mer frequency, TF over GST control)	1.38 fold enrichment (6-mer frequency, TF over GST control)	1.31 fold enrichment (6-mer frequency, TF over GST control)	1.34 fold enrichment (6-mer frequency, TF over GST control)	1.25 fold enrichment (6-mer frequency, TF over GST control)	1.4 fold enrichment (6-mer frequency, TF over GST control)	1.3 fold enrichment (6-mer frequency, TF over GST control)
AAAGGT	1.07 fold enrichment (6-mer frequency, TF over GST control)	1.03 fold enrichment (6-mer frequency, TF over GST control)	1.04 fold enrichment (6-mer frequency, TF over GST control)	1.11 fold enrichment (6-mer frequency, TF over GST control)	1.07 fold enrichment (6-mer frequency, TF over GST control)	1.01 fold enrichment (6-mer frequency, TF over GST control)	1.05 fold enrichment (6-mer frequency, TF over GST control)	1.11 fold enrichment (6-mer frequency, TF over GST control)
TGGTAT	1.34 fold enrichment (6-mer frequency, TF over GST control)	1.37 fold enrichment (6-mer frequency, TF over GST control)	1.33 fold enrichment (6-mer frequency, TF over GST control)	1.42 fold enrichment (6-mer frequency, TF over GST control)	1.35 fold enrichment (6-mer frequency, TF over GST control)	1.37 fold enrichment (6-mer frequency, TF over GST control)	1.28 fold enrichment (6-mer frequency, TF over GST control)	1.31 fold enrichment (6-mer frequency, TF over GST control)
AAGCAG	1 fold enrichment (6-mer frequency, TF over GST control)	1.04 fold enrichment (6-mer frequency, TF over GST control)	1.14 fold enrichment (6-mer frequency, TF over GST control)	1.13 fold enrichment (6-mer frequency, TF over GST control)	1.14 fold enrichment (6-mer frequency, TF over GST control)	1.19 fold enrichment (6-mer frequency, TF over GST control)	1.1 fold enrichment (6-mer frequency, TF over GST control)	1.11 fold enrichment (6-mer frequency, TF over GST control)
CTGACA	1.21 fold enrichment (6-mer frequency, TF over GST control)	1.34 fold enrichment (6-mer frequency, TF over GST control)	1.22 fold enrichment (6-mer frequency, TF over GST control)	1.24 fold enrichment (6-mer frequency, TF over GST control)	1.37 fold enrichment (6-mer frequency, TF over GST control)	1.26 fold enrichment (6-mer frequency, TF over GST control)	1.24 fold enrichment (6-mer frequency, TF over GST control)	1.24 fold enrichment (6-mer frequency, TF over GST control)
GATGCA	1.2 fold enrichment (6-mer frequency, TF over GST control)	1.14 fold enrichment (6-mer frequency, TF over GST control)	1.16 fold enrichment (6-mer frequency, TF over GST control)	1.47 fold enrichment (6-mer frequency, TF over GST control)	1.04 fold enrichment (6-mer frequency, TF over GST control)	1.1 fold enrichment (6-mer frequency, TF over GST control)	1.16 fold enrichment (6-mer frequency, TF over GST control)	1.02 fold enrichment (6-mer frequency, TF over GST control)
ACTGCC	1.4 fold enrichment (6-mer frequency, TF over GST control)	1.46 fold enrichment (6-mer frequency, TF over GST control)	1.29 fold enrichment (6-mer frequency, TF over GST control)	1.46 fold enrichment (6-mer frequency, TF over GST control)	1.34 fold enrichment (6-mer frequency, TF over GST control)	1.43 fold enrichment (6-mer frequency, TF over GST control)	1.46 fold enrichment (6-mer frequency, TF over GST control)	1.4 fold enrichment (6-mer frequency, TF over GST control)
CACATA	1.17 fold enrichment (6-mer frequency, TF over GST control)	1.19 fold enrichment (6-mer frequency, TF over GST control)	1.1 fold enrichment (6-mer frequency, TF over GST control)	1.11 fold enrichment (6-mer frequency, TF over GST control)	1.03 fold enrichment (6-mer frequency, TF over GST control)	1.05 fold enrichment (6-mer frequency, TF over GST control)	1.09 fold enrichment (6-mer frequency, TF over GST control)	1.1 fold enrichment (6-mer frequency, TF over GST control)
GATATT	1.05 fold enrichment (6-mer frequency, TF over GST control)	1.12 fold enrichment (6-mer frequency, TF over GST control)	1.13 fold enrichment (6-mer frequency, TF over GST control)	1.26 fold enrichment (6-mer frequency, TF over GST control)	1.14 fold enrichment (6-mer frequency, TF over GST control)	1.25 fold enrichment (6-mer frequency, TF over GST control)	1.14 fold enrichment (6-mer frequency, TF over GST control)	1.17 fold enrichment (6-mer frequency, TF over GST control)
TGCATC	1.4 fold enrichment (6-mer frequency, TF over GST control)	1.34 fold enrichment (6-mer frequency, TF over GST control)	1.39 fold enrichment (6-mer frequency, TF over GST control)	1.88 fold enrichment (6-mer frequency, TF over GST control)	1.37 fold enrichment (6-mer frequency, TF over GST control)	1.35 fold enrichment (6-mer frequency, TF over GST control)	1.29 fold enrichment (6-mer frequency, TF over GST control)	1.33 fold enrichment (6-mer frequency, TF over GST control)
TTACCG	1.05 fold enrichment (6-mer frequency, TF over GST control)	1.03 fold enrichment (6-mer frequency, TF over GST control)	1.19 fold enrichment (6-mer frequency, TF over GST control)	1.21 fold enrichment (6-mer frequency, TF over GST control)	1.17 fold enrichment (6-mer frequency, TF over GST control)	1.3 fold enrichment (6-mer frequency, TF over GST control)	1.23 fold enrichment (6-mer frequency, TF over GST control)	1.25 fold enrichment (6-mer frequency, TF over GST control)
ATAGTT	1.23 fold enrichment (6-mer frequency, TF over GST control)	1.27 fold enrichment (6-mer frequency, TF over GST control)	1.18 fold enrichment (6-mer frequency, TF over GST control)	1.12 fold enrichment (6-mer frequency, TF over GST control)	1.19 fold enrichment (6-mer frequency, TF over GST control)	1.12 fold enrichment (6-mer frequency, TF over GST control)	1.31 fold enrichment (6-mer frequency, TF over GST control)	1.21 fold enrichment (6-mer frequency, TF over GST control)
ATGATT	1.18 fold enrichment (6-mer frequency, TF over GST control)	1.24 fold enrichment (6-mer frequency, TF over GST control)	1.18 fold enrichment (6-mer frequency, TF over GST control)	1.15 fold enrichment (6-mer frequency, TF over GST control)	1.17 fold enrichment (6-mer frequency, TF over GST control)	1.14 fold enrichment (6-mer frequency, TF over GST control)	1.3 fold enrichment (6-mer frequency, TF over GST control)	1.19 fold enrichment (6-mer frequency, TF over GST control)
ACTTGG	1.28 fold enrichment (6-mer frequency, TF over GST control)	1.15 fold enrichment (6-mer frequency, TF over GST control)	1.16 fold enrichment (6-mer frequency, TF over GST control)	1.21 fold enrichment (6-mer frequency, TF over GST control)	1.2 fold enrichment (6-mer frequency, TF over GST control)	1.16 fold enrichment (6-mer frequency, TF over GST control)	1.2 fold enrichment (6-mer frequency, TF over GST control)	1.16 fold enrichment (6-mer frequency, TF over GST control)

Reference: paper PMC7862700, “An all-to-all approach to the identification of sequence-specific readers for epigenetic DNA modifications on cytosine”
